Screening data (PubChem)
S1P3 antagonist: antagonists of human S1P3 receptor. Q99500. CHO S1P3 NFAT-BLA reporter, FRET fluorescence, antagonist mode. inhibition, % at 4.98 µM. 170,000 tested, 0.27% active. AID 485;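 active = inhibition above the plate cutoff, the mean inhibition of test wells on that plate plus 3 SD, cut at about 28% in these data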;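 note: cells challenged with S1P at its EC80 of 0.8 µM; blue over green emission ratio from cleaved BLA substrate after 4 h stimulation; 0% = S1P-stimulated wells and 100% = unstimulated DMSO-only wells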
Target sequence (Q99500 whole entry, looked up): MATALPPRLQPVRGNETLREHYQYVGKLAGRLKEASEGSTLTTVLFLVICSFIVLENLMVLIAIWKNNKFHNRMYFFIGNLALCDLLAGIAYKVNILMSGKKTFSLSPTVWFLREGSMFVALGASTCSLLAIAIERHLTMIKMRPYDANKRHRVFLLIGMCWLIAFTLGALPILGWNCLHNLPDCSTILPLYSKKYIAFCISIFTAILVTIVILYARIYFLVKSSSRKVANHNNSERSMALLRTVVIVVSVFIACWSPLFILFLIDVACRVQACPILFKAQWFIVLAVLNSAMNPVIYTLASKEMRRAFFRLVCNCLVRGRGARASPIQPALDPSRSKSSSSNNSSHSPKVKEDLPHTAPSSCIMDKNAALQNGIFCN
EP2 modulator: modulators of human EP2 prostaglandin E2 receptor; EP2-expressing cells, cAMP HTRF FRET, PGE2 co-stimulation; induction, % at 25 µM; 260,000 tested, 0.83% active; AID 940;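 active = compounds whose cAMP rise, as percent of the full-agonist control response, exceeds 60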;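 note: rat C6 glioma line stably carrying human EP2 under a CMV promoter; the protocol text gives 20 µM as final concentration; 100% = response of wells given 1 µM PGE2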
Target sequence (P43116 whole entry, looked up): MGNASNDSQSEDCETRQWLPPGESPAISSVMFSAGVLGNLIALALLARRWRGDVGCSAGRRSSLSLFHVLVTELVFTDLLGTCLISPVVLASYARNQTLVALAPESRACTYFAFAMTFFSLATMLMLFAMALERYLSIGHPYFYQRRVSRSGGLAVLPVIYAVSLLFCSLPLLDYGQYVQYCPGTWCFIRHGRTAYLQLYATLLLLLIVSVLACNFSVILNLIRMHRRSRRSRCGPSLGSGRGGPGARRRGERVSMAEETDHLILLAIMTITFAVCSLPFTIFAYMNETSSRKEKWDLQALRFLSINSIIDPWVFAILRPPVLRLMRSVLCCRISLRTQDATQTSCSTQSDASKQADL
KCC2 mod: KCC2 (human) Cl- transport modulation; 190,000 tested, 2.2% active; Q9H2X9; B-score of Tl+ flux slope (higher = more flux/activation; lower = inhibition) at 10 µM; AID 1456; KCC2 cells, thallium flux FluoZin-2 fluorescence;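 active = thallium flux slope and its plate-corrected score both differing from the plate sample mean at a set confidence after two filtering rounds, in either direction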;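 note: slope of fluorescence scaled to starting intensity during 10 to 20 s after thallium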
EP2 antag: EP2 receptor (human) inhibition; P43116; C6 glioma cells expressing human EP2, cAMP TR-FRET; cells stimulated with saturating PGE2; inhibition, % at 25 µM; 260,000 tested, 0.52% active; AID 1422;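 active = percent inhibition above 40 after rounding to a whole number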;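 note: rat C6 glioma host cells with rolipram phosphodiesterase inhibitor present; the protocol text gives 20 µM as final concentration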
KCC2 sec1: confirmation of human KCC2 transport modulators; shares compounds with KCC2 mod; AID 1713; normalised thallium flux (F/F0 slope) at 10 µM; 3,700 tested, 15% active; HEK293-KCC2, thallium flux, FluoZin2 fluorescence; stronger effect = higher value;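 active = thallium flux slope above the same plate's solvent-only control mean plus 3 SD; inconclusive = the two replicate wells disagree; inactive = no significant difference from solvent-only control wells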
KCC2 bumet counter: thallium flux persisting under bumetanide in KCC2 cells, counter-screen secondary assay; shares compounds with KCC2 mod; HEK293-KCC2 + bumetanide/ouabain, thallium flux FluoZin2; stronger effect = higher value; normalized thallium flux at 10 µM; 3,700 tested, 49% active;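 active = thallium entry rate above the same plate's blocked-transporter control wells by more than 3 SD; inconclusive = the two repeat wells disagree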;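 note: raw slope of fluorescence over initial fluorescence between 10 and 20 s after thallium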
KCC2 sec2: confirmation of human KCC2 transport modulators | 3,700 tested, 23% active | normalized thallium flux at 10 µM | HEK293-KCC2, thallium flux FluoZin2 fluorescence; actives lie on both sides; F/F0 rise rate, 10–20 s post-thallium | shares compounds with KCC2 mod | AID 1715;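 active = thallium flux slope more than 3 SD above or below the plate's solvent-only control mean, mostly below; inconclusive = the two repeat wells disagreed; inactive = no significant shift from solvent-only controls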;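 note: raw slope with 0.1% DMSO as baseline and bumetanide as block control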
HEK counter1: parental HEK flux effect, counter-screen; thallium flux rate (normalised fluorescence) at 10 µM; AID 1716; shares compounds with KCC2 mod; HEK293 parental cells, thallium flux FluoZin2, ouabain; baseline-ratio fluorescence slope, 10–20 s after thallium; 3,700 tested, 46% active;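 active = thallium flux rate significantly above the same plate's solvent-only control wells, beyond their mean plus 3 SD; inconclusive = the two replicate wells gave conflicting results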
KCC2 retest ouab: modulates human KCC2 on retest with ouabain; shares compounds with KCC2 mod; raw Tl+ flux slope (below DMSO = inhibition, above = activation) at 10 µM; 3,700 tested, 48% active; HEK293-KCC2, thallium flux FluoZin2 fluorescence; bidirectional: low = inhibitor, high = activator;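 active = thallium flux slope beyond 3 SD from same-plate DMSO control mean in most replicates, usually higher, sometimes lower; inconclusive = repeat tests gave conflicting results; inactive = no significant difference from controls in most replicates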;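 note: slope of initial-normalized fluorescence between seconds 10 and 20 after thallium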
HEK293 Tl flux2: counter-screen for KCC2 modulators: effect in parental HEK293 cells. thallium flux slope at 10 µM. shares compounds with KCC2 mod. 3,700 tested, 33% active. thallium flux FluoZin-2 fluorescence slope;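 active = thallium flux slope above the same plate's solvent-control mean plus 3 SD in both duplicate wells; inconclusive = duplicate wells that disagreed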;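 note: run without ouabain in cells lacking the KCC2 cotransporter; slope of fluorescence scaled to its starting value between 10 and 20 s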
Starred values were filed as active, the others as inactive; ? = inconclusive; / = no result shown. Shown are actives, neighbours in structure and some others; about 3.1% of the full set was active somewhere.

SMILES | S1P3 antagonist | EP2 modulator | KCC2 mod | EP2 antag | KCC2 sec1 | KCC2 bumet counter | KCC2 sec2 | HEK counter1 | KCC2 retest ouab | HEK293 Tl flux2
Cc1ccc(S(=O)(=O)NCc2ccco2)cc1C | -18.1 | 22.7 | 0.0194 | 7.4 | / | / | / | / | / | /
O=C(CSc1nnc(-c2ccncc2)o1)NC1CCCCC1 | -8.6 | 11.8 | 0.551 | 4.2 | / | / | / | / | / | /
O=C(O)c1cc([N+](=O)[O-])ccc1NCc1ccccc1 | 4.3 | -20.0 | -5.28* | 3.1 | 0.00988 | 0.00729 | 0.0245* | 0.00685 | ? | 0.0102
Cn1c(=O)c2c(O)c(Cc3ccccc3)c(=O)[nH]c2n(C)c1=O | -19.6 | 18.0 | 1 | 11.4 | / | / | / | / | / | /
O=C(Nc1ccc(OC(F)(F)F)cc1)c1[nH]ncc1[N+](=O)[O-] | -3.9 | -51.8 | 13* | 14.4 | 0.00809 | 0.0204* | 0.0328 | 0.0221* | ? | 0.0157*
O=C(NCCCc1ccccc1)c1cc([N+](=O)[O-])ccc1Cl | 4.5 | -23.2 | -7.5* | 8.2 | ? | 0.00449 | 0.0204* | ? | 0.0123* | 0.00984
Cc1cccc(-c2nnc(SCC(=O)N3c4ccccc4CC3C)o2)c1 (configuration not stated) | / | -28.6 | / | 7.5 | / | / | / | / | / | /
Cc1nc2ccccc2n1-c1ccccc1 | -13.8 | 14.2 | / | 2.8 | / | / | / | / | / | /
CN(C)CCCN1C(=O)c2oc3ccc(Cl)cc3c(=O)c2C1c1cccnc1 (configuration not stated) | -15.3 | 4.3 | 3.73* | 9.0 | 0.00939 | 0.0155* | 0.034 | 0.00989* | ? | 0.0108
COc1ccc(C2CCCN2C(=O)Nc2ccc(Cl)cc2)cc1OC (configuration not stated) | / | -21.6 | -3.35* | 11.3 | 0.00657 | 0.0049 | 0.0302 | 0.00749 | ? | 0.011
Cc1cccc(NC(=O)c2cccc(N3C(=O)C4C5CCC(C5)C4C3=O)c2)c1C (configuration not stated) | / | -23.7 | 6.2* | 8.5 | 0.00748 | 0.0046 | 0.0294 | 0.00792 | 0.0192 | 0.0109
CC1Cc2ccccc2N1C(=O)CSc1nnnn1Cc1ccccc1 (configuration not stated) | -13.4 | -52.7 | -3.61* | 13.8 | 0.0072 | 0.00464 | 0.0226* | 0.00732 | 0.015* | 0.00953
O=C(COc1cccc2ccccc12)NNC(=O)c1cnccn1 | 1.1 | 29.1 | -0.2 | 5.7 | / | / | / | / | / | /
COc1ccc2c(Cl)c(C(=O)Nc3ccccc3C#N)sc2c1 | / | 0.4 | / | 12.3 | / | / | / | / | / | /
Cc1nc2cc(C(=O)N3c4ccccc4CC3C)ccc2s1 (configuration not stated) | 6.2 | -12.4 | / | 11.1 | ? | 0.00583 | 0.0288 | 0.00664 | 0.0196* | ?
CCOc1cc(NC(=O)c2cccs2)c(OCC)cc1NC(=O)c1ccc(F)cc1 | / | 1.1 | / | 4.7 | / | / | / | / | / | /
COc1ccc2[nH]c(=O)c(CN(C(=O)Nc3ccccc3Cl)C3CCCC3)cc2c1 | / | -3.5 | / | 5.0 | / | / | / | / | / | /
O=C(NNC(=O)C12CC3CC(CC(C3)C1)C2)c1ccccn1 | -20.3 | 18.8 | 22.2* | 7.8 | 0.00597 | 0.0411* | 0.0439* | 0.0275* | 0.0416* | 0.0297*
COc1ccc(NS(=O)(=O)c2ccc(-n3nnc4ccccc43)c([N+](=O)[O-])c2)cc1 | / | -31.1 | 0.971 | 11.3 | / | / | / | / | / | /
OCc1ccccc1CNCc1ccccc1 | -22.1 | -14.2 | / | 15.2 | 0.00974 | 0.00506 | 0.0347 | 0.00792 | 0.0194 | 0.0106
COc1cc(C(=S)N2CCCC2)cc(OC)c1O | / | 14.6 | -3.59* | 12.6 | 0.00986 | 0.00592 | 0.0364 | 0.00718 | 0.0233 | 0.00985
O=C(O)c1cc([N+](=O)[O-])ccc1N1CCC(Cc2ccccc2)CC1 | -8.9 | -1.0 | -4.64* | 5.6 | 0.0081 | ? | ? | 0.00791 | 0.0152* | 0.0107
COc1ccccc1OCC(=O)NCc1nc(-c2ccccc2)no1 | 0.3 | -2.2 | -1.53 | 5.9 | / | / | / | / | / | /
CCOC(=O)NNc1ccc2nonc2c1[N+](=O)[O-] | -3.1 | -17.9 | 12.7* | 19.1 | 0.00705 | 0.0133* | 0.0334 | 0.013* | 0.0244* | 0.0133*
O=C(CN1C(=O)C2CCCN2S(=O)(=O)c2ccccc21)N1CCOCC1 (configuration not stated) | / | -5.9 | / | 3.7 | / | / | / | / | / | /
SMILES | S1P3 antagonist | EP2 modulator | KCC2 mod | EP2 antag | KCC2 sec1 | KCC2 bumet counter | KCC2 sec2 | HEK counter1 | KCC2 retest ouab | HEK293 Tl flux2
CCN1CCCC1CN(Cc1cc2c(C)cc(C)cc2[nH]c1=O)C(=O)Nc1ccccc1F (configuration not stated) | / | 11.9 | / | 6.0 | / | / | / | / | / | /
Cc1ccc2cc(CN(Cc3nnnn3CC3CCCO3)C3CCCCC3)c(=O)[nH]c2c1C (configuration not stated) | / | 22.6 | / | 3.9 | / | / | / | / | / | /
O=C(O)CSc1nnc(COc2ccc(Br)cc2)o1 | / | -45.4 | / | 7.9 | / | / | / | / | / | /
Cc1ccc(C)c2nc(SCC(=O)NCC3CCCO3)c(C#N)cc12 (configuration not stated) | / | 9.8 | / | 7.8 | / | / | / | / | / | /
Cc1ccccc1-c1nc(CS(=O)CC(=O)NCc2ccccc2)c(C)o1 (configuration not stated) | -39.7 | 11.9 | / | 5.1 | 0.00596 | ? | 0.0236* | 0.00666 | ? | 0.0108
CC(Sc1nc(-c2ccccc2)cc(C(F)(F)F)n1)C(=O)NN1CCN(C)CC1 (configuration not stated) | / | 0.4 | / | 7.6 | / | / | / | / | / | /
O=C(O)c1ccccc1NS(=O)(=O)c1ccc(NNC(=S)Nc2ccc(OC(F)F)cc2)c([N+](=O)[O-])c1 | 0.6 | 38.4 | -0.128 | 6.0 | / | / | / | / | / | /
Cc1cccc(-c2nc(=S)c3c(o2)CCCC3)c1 | / | -1.2 | 52.5* | 6.4 | 0.0151* | 0.0302* | 0.0282 | 0.0146* | ? | ?
CCn1cc(C(=O)NCCc2ccc(OC)c(OC)c2)c(=O)c2ccc(C)nc21 | / | -28.6 | / | 10.0 | / | / | / | / | / | /
O=C(Cc1ccc(-n2cccc2)cc1)NC1CCCCCC1 | / | -19.8 | -4.16* | 7.3 | 0.00651 | 0.00439 | ? | 0.00715 | 0.0157 | 0.0103
CC(=O)CCc1c(C)[nH]c2ccccc2c1=O | -12.0 | 15.4 | 0.883 | 9.5 | / | / | / | / | / | /
Cn1c(-c2ccc3c(c2)OCO3)cnc1NC(=O)CCC(=O)NCCc1ccccc1 | -28.0 | -13.6 | -3.66* | 8.8 | 0.0077 | 0.00659 | 0.0296 | 0.00779 | 0.0185 | ?
